# Sampled rows, rich in hits. Any-hit rate of the full collection: about 2.3%.
# M1 PAM: human M1 muscarinic receptor positive allosteric modulators, primary screen, CHO-K1 cells, Fluo-8 calcium fluorescence, 1536-well; actives 0.088% (n = 360,000); activation, % at 3 µM; Muscarinic acetylcholine receptor M1 (Homo sapiens), P11229; CHO-K1 hM1, ACh EC20; 0% = ACh EC20, 100% = maximal ACh; in the data active = activation above about 19%, passing the limit was not always enough
# Target sequence (P11229 whole entry, looked up): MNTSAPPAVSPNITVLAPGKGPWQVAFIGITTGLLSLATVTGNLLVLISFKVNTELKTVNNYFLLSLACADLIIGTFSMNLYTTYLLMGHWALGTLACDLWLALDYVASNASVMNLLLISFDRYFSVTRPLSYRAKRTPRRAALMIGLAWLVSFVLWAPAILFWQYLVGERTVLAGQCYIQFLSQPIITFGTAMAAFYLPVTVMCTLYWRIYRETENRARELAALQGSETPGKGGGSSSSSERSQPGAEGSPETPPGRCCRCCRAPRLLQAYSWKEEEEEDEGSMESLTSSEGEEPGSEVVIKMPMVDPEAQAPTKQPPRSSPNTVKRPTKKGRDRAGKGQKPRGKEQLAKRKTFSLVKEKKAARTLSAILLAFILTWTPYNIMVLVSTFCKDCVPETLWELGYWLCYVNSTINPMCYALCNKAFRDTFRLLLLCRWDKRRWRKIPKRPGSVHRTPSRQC
# M1 PAM parental: nonselective calcium activators in parental CHO-K1 cells, primary screen, counter-screen for M1 PAM project, cell-based, Fluo-8 calcium fluorescence, full deck, 1536-well | activation, % at 3 µM | actives 0.02% (n = 360,000) | ATP EC20; 0% at ATP EC20, 100% at ATP max | AID 602247, 2012;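 active = activation above the run cutoff, the mean activation of all test compounds plus 3 SD, cut at about 40% in these data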;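 note: peak over basal fluorescence ratio in a 140 s read after ATP addition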
# M1 ag parental: counter-screen for M1 agonists: effect in parental CHO-K1 cells. Fluo-8 calcium fluorescence; scaled to maximal ATP response, vehicle zero. activation, % at 3 µM. actives 0.48% (n = 360,000). AID 602248, 2012; in the data active = activation above about 15%;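 note: untransfected CHO-K1 host cells lacking M1 receptor as counterscreen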
# M1 antag: human M1 muscarinic receptor antagonists, primary screen, CHO-K1 cells, Fluo-8 calcium fluorescence, 1536-well; inhibition, % at 3 µM; actives 1.3% (n = 360,000); CHO-K1 hM1, ACh EC80 antagonist;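 active = percent inhibition above its own plate's cutoff, namely the mean of that plate's compound wells plus 3 SD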;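 note: peak over basal fluorescence ratio during 140 s after agonist addition; 0% = ACh EC80 plus DMSO and 100% = DMSO alone without agonist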
# CHO-K1 Ca antag: M1 antagonist counterscreen hit in parental CHO-K1 cells; inhibition, % at 3 µM; ATP-induced calcium, Fluo-8 fluorescence; actives 0.6% (n = 360,000);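 active = inhibition above a per-plate cutoff, the plate's mean sample inhibition plus 3 SD, cut at about 24% in these data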;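 note: 0% = DMSO plus EC80 ATP and 100% = DMSO alone without ATP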
# CHRM1 agonist: human M1 muscarinic receptor agonists, primary screen, Fluo-8 calcium fluorescence, CHO-K1 cells, HTS | Muscarinic acetylcholine receptor M1 (Homo sapiens), P11229 | CHO-K1 hM1, agonist mode; 0% DMSO, 100% acetylcholine EC100 | activation, % at 3 µM | actives 0.33% (n = 360,000);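 active = activation above the run's mean compound activation plus 3 SD, cut at about 16% in these data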;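 note: peak over basal fluorescence ratio within a 140 s kinetic read after compound addition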
# * = called active by the depositor.
SMILES,M1 PAM,M1 PAM parental,M1 ag parental,M1 antag,CHO-K1 Ca antag,CHRM1 agonist
COC(=O)C1CCCCN1C(=O)c1cc(COc2cccc3cnccc23)on1 (centres undefined),-15,-22,15*,43*,28*,1
O=C(c1ccc2c(c1)OCO2)C1CCCN(Cc2ccccc2OC(F)F)C1 (centres undefined),-23,21,0,75*,-2,-7
O=C1c2ccccc2C(=O)N1CCSC(=S)N1CCOCC1,5,8,0,-13,-16,-4
CC1(C(=O)Nc2ccc3c(c2)OCO3)CCN1Cc1csc2ccccc12 (centres undefined),-23,40*,0,25,-24,6
O=C1CN(CC(=O)Nc2ccc(Cl)cc2)CCN1,3,13,0,-6,-1,-2
CCOC(=O)c1ccc(NC(=S)N2CCCC(C(=O)OCC)C2)cc1 (centres undefined),-37,-14,0,69*,13,76*
CC(=O)Nc1cccc(NC(=O)CSc2nnc3ccc(-c4cccnc4)nn23)c1,0,-9,0,-6,2,2
CCc1ccc(NC(=O)c2ccc3c(=O)n4c(nc3c2)CCCCC4)cc1,-6,-4,4,7,7,-2
C#Cc1ccc(CN2CCC(C(=O)Nc3ccc(Oc4ccccc4)nc3)CC2)cc1,-2,15,9,5,-6,0
COc1ccc(-n2nc(C(=O)NCC(=O)Nc3cc(OC)c(OC)c(OC)c3)c3ccccc3c2=O)cc1OC,-11,6,8,30*,1,0
CC1SC(c2ccccc2)N(CC(O)c2ccc([N+](=O)[O-])cc2)C1=O (centres undefined),3,-13,0,-5,25*,-7
O=C(c1[nH]ncc1-c1cccc(Br)c1)C1CO1 (centres undefined),7,-6,0,-16,-8,-3
CCOc1ccccc1NC(=O)CN1CCCCCC1,-15,-10,0,26*,-31,-10
CCN(CC)S(=O)(=O)c1ccc(C)c(NC(=O)CNc2cccc(S(=O)(=O)N3CCOCC3)c2)c1,-2,3,9,3,11,-1
CN1CCN(c2ccc(NC(=S)NC(=O)c3cccc4c(Cl)cccc34)cc2)CC1,-30,-18,0,37*,7,-13
CCS(=O)(=O)c1ccc(O)c(NC(=O)COc2ccc(OC)cc2)c1,-2,14,1,4,-1,-3
CC(=O)OCCCN(C)CC/C=C1/c2ccccc2CSc2ccccc21,-25,11,2,74*,-5,-6
CN(c1cc(Cl)c2c(c1)OCO2)c1cc2c(c3c1ccn3C)C1CCC2C1 (centres undefined),-3,3,0,4,27*,-6
O=C(CN1CCCC(O)C1)N1c2ccccc2Sc2ccc(C(F)(F)F)cc21 (centres undefined),-20,13,2,99*,-6,-6
CC(C)N(CCNC(=O)c1ccc(CS(=O)(=O)c2c(Cl)cccc2Cl)o1)Cc1ccccc1,-22,8,1,45*,-12,-6
COc1cccc(C(=O)C2CCCN(Cc3cn(C)nc3-c3ccccc3)C2)c1 (centres undefined),2,6,0,-8,3,-10
COc1ccc(OC)c(CCNC(=O)CCC(=O)N2CCOc3ccc(C)cc32)c1,6,12,2,-15,-18,-5
COc1ccc(CNC(=O)C(c2ccc(C)o2)N(Cc2cccs2)C(=O)Cc2cccs2)cc1 (centres undefined),-18,7,6,40*,8,5
CCn1c(=O)c2c(nc(SCC(=O)NC3CCCC3)n2C)n(C)c1=O,-2,13,2,2,-9,-5
CCN1CCCC1CNC(=O)c1ccc(Sc2ccc(F)cc2)c([N+](=O)[O-])c1 (centres undefined),-26,7,1,100*,-4,-7
SMILES,M1 PAM,M1 PAM parental,M1 ag parental,M1 antag,CHO-K1 Ca antag,CHRM1 agonist
CC[N+](C)(CC)CCC/C(=N/O)C(O)(c1ccccc1)c1ccccc1,-20,14,1,64*,-5,-3
CCCN(CC#CC(O)(c1ccccc1)c1cccnc1)CCC (centres undefined),-10,9,0,14,-17,-6
CC1=C(C(=O)N(C)C)CC(CC(=O)NC2CCCCC2)C(=O)N1CCC1=CCCCC1 (centres undefined),2,-5,0,5,3,-7
C=CCOc1ccc(CNCC2CCCO2)cc1 (centres undefined),2,14,1,-12,-14,-8
OC1(c2ccc(Cl)cc2)CCN(Cc2c[nH]c3ccccc23)CC1,-10,13,3,-17,-5,22*
CN(Cc1cccc2cnccc12)C(=O)c1cc(COc2ccc(F)cc2F)on1,-8,-22,11,15,10,-2
CCOC(=O)C1(Cc2ccccc2C)CCCN(C(=O)c2ccc(CSC)o2)C1 (centres undefined),14,-4,2,-10,-1,1
CCOC(=O)Nc1ccc2c(c1)N(C(=O)OC)c1ccccc1CC2,3,9,0,-2,-7,-2
CCCCOc1ccc(C(=O)NCC(=O)N2CCN(Cc3ccc4c(c3)OCO4)CC2)cc1,-16,-19,2,30*,5,-6
C[C@@]12C(=O)Nc3ccc(F)cc3C(=O)N1[C@H]1c3ccccc3OC[C@@H]1[C@@H]2c1ccccc1,-37,12,1,89*,-7,-7
O=C(NCc1ccccn1)c1ccc(OC2CCN(Cc3ccccc3)CC2)cc1,-10,-22,1,15,8,-6
CC(=O)Nc1ccc(NC(=O)CC2(CC(=O)N3CCOCC3)CCCC2)cc1,8,3,1,-11,-17,-1
Cc1ccc(OCC(=O)N2CCCC(CO)(CCOc3ccccc3)C2)cc1 (centres undefined),10,-1,3,-10,-4,-2
O=C(COC(=O)CCC(=O)c1cccs1)NC1CC1,2,-5,16*,1,-2,-2
CNCCCC1Sc2ccccc2Oc2ccccc21 (centres undefined),-22,-8,1,33*,19,-6
O=C(c1[nH]c(C(F)(F)F)nc1-c1ccccc1)N1CCCCC1,0,-7,0,2,26*,-1
CCN(CC)S(=O)(=O)c1cccc(C(=O)N/N=C/c2ccccc2OCC(=O)O)c1,0,-8,1,3,-7,-3
COc1cccc(-c2ccc(CN3C(C(C)C)C(=O)N(Cc4cn(CCC5OCCO5)nn4)CCS3(=O)=O)cc2)c1OC (centres undefined),-2,5,5,-26,-14,-5

# Compound activity deposited in PubChem by The Scripps Research Institute Molecular Screening Center.
